Source: PubChem BioAssay AID1159580 (chemical genetic matrix, 2015)
Out of some 5,500 compounds screened, about 2,000 (36%) were called active. Another 18% or so got no clear call; they are omitted. Cut-off read from the data, not from the text of the source: active = normalized growth mostly below about 0.91 (no sharp cut-off); inconclusive = no clear call, values can overlap the other calls; inactive = mostly above about 0.92. The list shows a part of the results.

Assay: chemical genetic growth profiling, strain panel (AID 1159580);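 note: tested at 20 µM; growth read once vehicle control cultures reached saturation at 30 °C; 1 = growth at the plate median or of vehicle wells; lower values mean less growth of the strain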
Conditions: S. cerevisiae deletion strains, growth OD

Measured: normalized growth

C/C(=C\CO)CC[C@H](C)CCC[C@H](C)CCCC(C)C
inactive: locus YJR066W, strain TOR1, hits give low values 0.98 | locus YJR075W, strain HOC1, hits give low values 1.12 | locus YKL009W, strain mrt4, hits give low values 1.09 | locus YKL160W, strain elf1, hits give low values 0.984 | locus YKL190W, strain CNB1, hits give low values 1.05 | locus YLR039C, strain RIC1, hits give low values 1.16 | locus YLR058C, strain SHM2, hits give low values 1.09 | locus YLR113W, strain HOG1, hits give low values 0.959 | locus YLR262C, strain YPT6, hits give low values 1.16 | locus YLR320W, strain mms22, hits give low values 0.988 | locus YLR342W, strain FKS1 (second series), hits give low values 1.1 | locus YLR342W, strain FKS1, hits give low values 1.09 | locus YLR357W, strain rsc2, hits give low values 1.1 | locus YLR371W, strain rom2, hits give low values 1.04 | locus YLR384C, strain iki3, hits give low values 0.978 | locus YLR418C, strain cdc73, hits give low values 1.12 | locus YML016C, strain PPZ1, hits give low values 1.05 | locus YMR205C, strain PFK2, hits give low values 1.08 | locus YMR307W, strain GAS1, hits give low values 1.1 | locus YNL067W, strain RPL9B, hits give low values 1.08 | locus YNL183C, strain NPR1, hits give low values 0.967 | locus YNL233W, strain BNI4, hits give low values 1.07 | locus YNL322C, strain KRE1 (second series), hits give low values 1.08 | locus YNL322C, strain KRE1, hits give low values 1.07 | locus YOL006C, strain TOP1, hits give low values 1.12 | locus YOL012C, strain htz1 1.59 | locus YOR061W, strain CKA2, hits give low values 1.1 | locus YOR069W, strain VPS5, hits give low values 1.05 | locus YOR080W, strain dia2, hits give low values 0.982 | locus YOR231W, strain MKK1, hits give low values 0.984 | locus YOR270C, strain vph1, hits give low values 1.16 | locus YPL051W, strain arl3, hits give low values 1.05 | locus YPL055C, strain LGE1, hits give low values 1.05 | locus YPL256C, strain CLN2, hits give low values 0.961 | locus YPR119W, strain clb2, hits give low values 1.06
active: locus YKL068W, hits give low values 1.09 [resistant] | locus YKL085W, strain MDH1 (second series), hits give low values 1.07 [resistant] | locus YKL085W, strain MDH1, hits give low values 1.07 [resistant] | locus YKR001C, strain vps1, hits give low values 1.19 [resistant] | locus YKR026C, strain gcn3, hits give low values 1.12 [resistant] | locus YKR091W, strain srl3, hits give low values 1.12 [resistant] | locus YLL001W, strain dnm1, hits give low values 1.13 [resistant] | locus YLL026W, hits give low values 1.14 [resistant] | locus YLL041C, strain sdh2, hits give low values 1.13 [resistant] | locus YLR027C, strain aat2, hits give low values 1.12 [resistant] | locus YLR102C, strain apc9, hits give low values 1.11 [resistant] | locus YLR221C, strain rsa3, hits give low values 1.15 [resistant] | locus YLR258W, strain gsy2, hits give low values 1.14 [resistant] | locus YLR262C, strain YPT6 (second series), hits give low values 1.17 [resistant] | locus YLR268W, strain sec22, hits give low values 1.15 [resistant] | locus YLR330W, strain CHS5, hits give low values 1.1 [resistant] | locus YLR370C, strain arc18, hits give low values 1.1 [resistant] | locus YML032C, strain rad52, hits give low values 1.15 [resistant] | locus YML120C, strain ndi1, hits give low values 1.13 [resistant] | locus YML124C, strain tub3, hits give low values 1.12 [resistant] | locus YMR058W, strain fet3, hits give low values 1.13 [resistant] | locus YMR078C, strain ctf18, hits give low values 1.15 [resistant] | locus YMR125W, strain sto1, hits give low values 1.13 [resistant] | locus YMR129W, hits give low values 1.14 [resistant] | locus YMR223W, strain ubp8, hits give low values 1.13 [resistant] | locus YMR231W, strain pep5, hits give low values 1.14 [resistant] | locus YMR263W, strain SAP30, hits give low values 1.12 [resistant] | locus YNL071W, strain lat1, hits give low values 1.13 [resistant] | locus YNL153C, strain GIM3, hits give low values 1.13 [resistant] | locus YNL209W, strain ssb2, hits give low values 1.12 [resistant] | locus YNL248C, strain rpa49, hits give low values 1.13 [resistant] | locus YNL250W, strain rad50, hits give low values 1.13 [resistant] | locus YNL271C, strain bni1, hits give low values 1.12 [resistant] | locus YNL298W, strain CLA4, hits give low values 1.14 [resistant] | locus YNL307C, strain MCK1, hits give low values 1.14 [resistant] | locus YNR049C, strain mso1, hits give low values 1.11 [resistant] | locus YNR052C, strain pop2, hits give low values 1.14 [resistant] | locus YOL147C, strain pex11, hits give low values 1.12 [resistant] | locus YOR001W, strain rrp6, hits give low values 1.15 [resistant] | locus YOR070C, strain gyp1, hits give low values 1.08 [resistant] | locus YOR083W, strain WHI5, hits give low values 1.14 [resistant] | locus YOR106W, strain vam3, hits give low values 1.15 [resistant] | locus YOR136W, strain idh2, hits give low values 1.15 [resistant] | locus YOR144C, strain elg1, hits give low values 1.13 [resistant] | locus YOR184W, strain ser1, hits give low values 1.15 [resistant] | locus YOR265W, strain rbl2, hits give low values 1.14 [resistant] | locus YOR290C, strain snf2, hits give low values 1.13 [resistant] | locus YOR316C, strain cot1, hits give low values 1.13 [resistant] | locus YPL078C, strain atp4, hits give low values 1.12 [resistant] | locus YPL106C, strain sse1, hits give low values 1.15 [resistant] | locus YPL240C, strain hsp82, hits give low values 1.12 [resistant] | locus YPR141C, strain kar3, hits give low values 1.12 [resistant] | locus YPR163C, strain tif3, hits give low values 1.13 [resistant] | locus YPR167C, strain met16, hits give low values 1.09 [resistant] | strain wtn01, hits give low values 1.12 [resistant]
